These results are taken from article PMC7819943, “Rice protein-binding microarrays: a tool to detect cis-acting elements near promoter regions in rice”.

In all, about 35,000 sequences were measured (“fluorescence intensity (a.u.)”: median about 10,000, highest 2% from about 52,000 on). The entries come from a sample that favours the highest values as a whole.

The target of this assay is T1, OsWOX13 (Oryza sativa, UniProt Q5QMM3 1-267).
T1 sequence: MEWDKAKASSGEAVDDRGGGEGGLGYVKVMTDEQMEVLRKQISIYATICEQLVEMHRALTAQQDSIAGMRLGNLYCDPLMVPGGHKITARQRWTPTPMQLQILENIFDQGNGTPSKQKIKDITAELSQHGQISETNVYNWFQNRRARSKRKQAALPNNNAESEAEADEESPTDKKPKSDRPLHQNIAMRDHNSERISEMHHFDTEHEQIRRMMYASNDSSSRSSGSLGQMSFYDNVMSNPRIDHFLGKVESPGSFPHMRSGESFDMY
Kind of assay: protein-binding microarray (RPBM); PBS, 2% BSA, 51.3 ng/ul salmon testes DNA, 50 uM zinc acetate, 200 nM TF, 25 C, 1 h; high values mean tight binding. The settings on record: protein: recombinant; tags: N-terminal polyhistidine and DsRed monomer fusion (pET32a); label: CyDye5-dUTP incorporated in the synthesized complementary strand; 3' TTTTT single-stranded linker to array surface; dsDNA, one strand shown. The gist of the method:
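A custom Agilent array was converted to double-stranded form by primer extension with Cy5-dUTP and blocked with 2% BSA. Protein at 200 nM in PBS with 2% BSA, salmon testes DNA and 50 µM zinc acetate was applied for 1 h at 25 °C, followed by washing. The proteins were polyhistidine–DsRed N-terminal fusions of transcription factors, expressed in E. coli BL21-CodonPlus and Ni–NTA-purified. The binding signal is per-feature fluorescence intensity (arbitrary units) from an Axon 4000B scanner.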
“AAGTTTCAAAATTTAAATTTTGACCGCATGCAGCTGATAACGGAGTCACCTAGTGCAG”: the binding signal is 4610 fluorescence intensity (a.u.). As to “CACTTAATCATATTCATCATATTCAAACGGGACCTAAGGGCGGAGTCACCTAGTGCAG”, the binding signal is 8880 fluorescence intensity (a.u.).

As for “TGTTAAATTATATCTAAGGAAACCGGTTTTGATTTCCTTCCGGAGTCACCTAGTGCAG”, the binding signal is 11100 fluorescence intensity (a.u.). The result for “GAAGTGATTGATATTTGAGCAATTAGTCCGTTGTCAGGGTCGGAGTCACCTAGTGCAG” reads 62400 fluorescence intensity (a.u.); that for “TAAAATTGAAAATTTGATTGAAATTGGAACGATGTGATGGCGGAGTCACCTAGTGCAG”, 64500 fluorescence intensity (a.u.). The value for “GGTAATGATTTAACACCACCTAATTTATTTTGAACAAGCTCGGAGTCACCTAGTGCAG” was 20500 fluorescence intensity (a.u.); that for “TGTGATTAATTGGTAATCTGCTTTTACAAGCTTCAATTGCCGGAGTCACCTAGTGCAG” was 60400 fluorescence intensity (a.u.); that for “AGGCACGGATTGATGCATTAATTTGGTTGCAATGTAGATGCGGAGTCACCTAGTGCAG” was 37500 fluorescence intensity (a.u.). In the case of “GTTGAAGGATCTGGATGATTAGACGAGCGATGGATCAGGTCGGAGTCACCTAGTGCAG”, the binding signal is 3720 fluorescence intensity (a.u.).

As to “CAATTGTGAAATAATTAATTAAATTATCATTAAGCCCCAACGGAGTCACCTAGTGCAG”, the binding signal was 30300 fluorescence intensity (a.u.).

In the case of “ACTAGCTAACTAAATTTGAAAGAGACTAGCTAGCTGCTTGCGGAGTCACCTAGTGCAG”, the binding signal is 6300 fluorescence intensity (a.u.). The result for “GTTTAATTAATTATATGTTAATGATTTTCTTTTCATGCCCCGGAGTCACCTAGTGCAG” reads 65400 fluorescence intensity (a.u.). In the case of “TGCACGCTAATTTGCCTTGCTGCTGCTGCTACTAGGGCGGCGGAGTCACCTAGTGCAG”, the binding signal is 4920 fluorescence intensity (a.u.). The value for “TTAAATTTAAATTTGAGATTGATTTTGAGATATTTTCAACCGGAGTCACCTAGTGCAG” was 38200 fluorescence intensity (a.u.); that for “ATTCTCGATTTAACACTAATCATCATTATCCTAATAACCACGGAGTCACCTAGTGCAG” was 6320 fluorescence intensity (a.u.).

In the case of “CTAGATGATTGGCTATCATCACCTGTTCACAATCTTATGTCGGAGTCACCTAGTGCAG”, the binding signal was 61900 fluorescence intensity (a.u.). As to “GCTCTAAGGGTGGGTTTTGATGGGAGGTTTTGGATGGATACGGAGTCACCTAGTGCAG”, the binding signal was 6370 fluorescence intensity (a.u.). The result for “TTACTCGTCAATCCACCGATTACAGCTATCTCAAACGGAGCGGAGTCACCTAGTGCAG” reads 8630 fluorescence intensity (a.u.).

For the sequence “CAAAATTAACTTGCGCGCCACTCTGCCTCTCAACCCTTCACGGAGTCACCTAGTGCAG”, the binding signal was 8740 fluorescence intensity (a.u.).

Regarding “GGGTTTCAATCATTTAGGTGGACGTCCACTCATTTATTGCCGGAGTCACCTAGTGCAG”, the binding signal was 16200 fluorescence intensity (a.u.). On to “TCGGTATTGTGATTGAGGGGTAAGAGTAAGTTTCGGCCACCGGAGTCACCTAGTGCAG”, for which the binding signal is 18700 fluorescence intensity (a.u.). The result for “TGTCACAAATCTAATGGTATAATTAGTTCATAGTTCGGATCGGAGTCACCTAGTGCAG” reads 8340 fluorescence intensity (a.u.). Regarding “TTGATATTCTTTATATGATTATATAGGATTGGTCTCCCTCCGGAGTCACCTAGTGCAG”, the binding signal is 3530 fluorescence intensity (a.u.). Turning to “TCCTAATTGTACAATTAATTAAATTAAGTACAGTCCTATGCGGAGTCACCTAGTGCAG”, the binding signal is 53000 fluorescence intensity (a.u.).

As for “TTCTGAATGTGATTGAATTAATTGGACTTGCGTTGACCTTCGGAGTCACCTAGTGCAG”, the binding signal was 59500 fluorescence intensity (a.u.). Consider “CTGTAATCTTGCTGATTGAATTCTATTTTGATGTGCAGAGCGGAGTCACCTAGTGCAG”, for which the binding signal is 44800 fluorescence intensity (a.u.).

Regarding “GATGATTTGATTAGATTAGGTTAGGTTTGTTATTCACCTACGGAGTCACCTAGTGCAG”, the binding signal is 65500 fluorescence intensity (a.u.).

Regarding “TGGTATATTAATTATTTCCTTTCCTTCCTTTCCCTTCCGACGGAGTCACCTAGTGCAG”, the binding signal was 5690 fluorescence intensity (a.u.). With “CAGGTAATGGATTGATTGCAGGGTTGGGATTTGACCAGGTCGGAGTCACCTAGTGCAG”, the binding signal is 51800 fluorescence intensity (a.u.). The result for “TCGATCACAAATTAATATTGTTTGCATACATACTCATATGCGGAGTCACCTAGTGCAG” reads 6200 fluorescence intensity (a.u.); that for “AATGTGTTAACTAATCAACTCGTCTCCCATCTCCTGCAAGCGGAGTCACCTAGTGCAG”, 5480 fluorescence intensity (a.u.).

Consider “ACACAGCTAATTAGCTCTATGACTAAATGAATAAAATGACCGGAGTCACCTAGTGCAG”, for which the binding signal is 25800 fluorescence intensity (a.u.).

For the sequence “GTATAATTGACAGATGAATTTCACGCAAGAGTATATTGAGCGGAGTCACCTAGTGCAG”, the binding signal is 55900 fluorescence intensity (a.u.). For the sequence “ATATTGATGTTAATGAATCTAAATAGATATATATGTCTAGCGGAGTCACCTAGTGCAG”, the binding signal was 5520 fluorescence intensity (a.u.).

For “ACCAATCACAACCATTCTTCTTCACTTACTTTCTCTTTTCCGGAGTCACCTAGTGCAG”, the binding signal is 6630 fluorescence intensity (a.u.). The value for “GCGCTGATACTTGTAATCAATCAACTCATCAGCATGGTCTCGGAGTCACCTAGTGCAG” was 26100 fluorescence intensity (a.u.); that for “GAGAACTCTAATGAATTAGATTATATTCATGCTTGTTGATCGGAGTCACCTAGTGCAG” was 5820 fluorescence intensity (a.u.). The value for “TAGCTAATTCTTAATTAATTATACGCTAATGAATCACTTTCGGAGTCACCTAGTGCAG” was 23900 fluorescence intensity (a.u.); that for “CACTATCTGATCCTAATTACACACTGATGCAGGGGTAAATCGGAGTCACCTAGTGCAG” was 3790 fluorescence intensity (a.u.). Consider “GTGATGATGAATTAATTGCTGAATGGCGAATGCAGTGCAGCGGAGTCACCTAGTGCAG”, for which the binding signal was 58900 fluorescence intensity (a.u.). “AATAATCATACTAATTATATAAGTATATACTAAATATTATCGGAGTCACCTAGTGCAG”: the binding signal was 7370 fluorescence intensity (a.u.). In the case of “ATCATGATTGCATGATTGATTGCACATTTGCATCATTTCCCGGAGTCACCTAGTGCAG”, the binding signal is 63400 fluorescence intensity (a.u.). The result for “TTAAATTGTTAATACCTCTGTATATCATCCGATCTACGTACGGAGTCACCTAGTGCAG” reads 19600 fluorescence intensity (a.u.).
